Measured values published in PubChem BioAssay.
Calls of active or inactive are those of the source.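 How the source made its calls: active means NADPH fluorescence slope more negative than the mean of all samples by about 3 SD, 99.7% confidence; inactive means the rest.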

These compounds were tested against Voltage-gated potassium channel subunit beta-2 (Rattus norvegicus) (UniProt P62483) (assay: enhancers of rat Kvbeta2 NADPH turnover – biochemical, NADPH fluorescence, primary screen (AID 623;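 further: fluorescence intensity change per second fitted from 20 to 320 s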)). Conditions: Recombinant KvBeta, NADPH fluorescence decrease slope, 10 min; at 10 µM; stronger effect = lower value.
Sequence of Voltage-gated potassium channel subunit beta-2 (Rattus norvegicus) (P62483 whole entry, looked up): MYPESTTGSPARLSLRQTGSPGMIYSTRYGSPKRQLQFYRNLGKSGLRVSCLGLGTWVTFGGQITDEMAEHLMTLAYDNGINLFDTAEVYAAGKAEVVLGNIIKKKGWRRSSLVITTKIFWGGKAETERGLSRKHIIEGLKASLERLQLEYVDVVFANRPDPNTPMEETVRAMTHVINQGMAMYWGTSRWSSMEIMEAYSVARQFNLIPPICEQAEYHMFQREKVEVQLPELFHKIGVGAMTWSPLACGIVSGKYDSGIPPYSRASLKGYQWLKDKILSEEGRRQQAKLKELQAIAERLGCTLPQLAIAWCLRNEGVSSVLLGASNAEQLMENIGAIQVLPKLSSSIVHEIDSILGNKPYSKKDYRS

NADPH fluorescence slope, inactive:
CN(c1ccc(OCc2nnc(-c3ccccc3)o2)cc1)S(=O)(=O)c1ccccc1 -5.4e-05, Cc1ccccc1NC(=O)C1CCCN(S(=O)(=O)c2cnc[nH]2)C1 (centres undefined) -2e-05, COc1ccc(C(=O)NCC(=O)NC2=NCCS2)cc1 -5.5e-05, O=C1N2c3ccccc3CCc3cccc(c32)C1(O)C(F)(F)F (centres undefined) 1.4e-06, Cn1c(=O)c2c(nc(CN3CCN(Cc4ccccc4)CC3)n2Cc2cccc(Cl)c2)n(C)c1=O -5.1e-05, CN(C)c1ccc(CNCCC2(O)CCOC(C)(C)C2)cc1 (centres undefined) -4.7e-06, CC(C(N)=O)N1C(=O)C2C3C=CC(C3)C2C1=O (centres undefined) -2.4e-05, Nc1nc(-c2ccc(Br)s2)c(Br)s1 2.9e-05, O=C(c1c(F)cccc1F)N(Cc1ccccn1)C1CCCC1 2e-06
